“And” between values parts separate entries of the source, which are not always exact repeats. Equal entries are not always repeated. Hit rate of the full screen: of about 5,500 compounds, about 2,000 (36%) were called active. Roughly 18% stayed inconclusive and do not appear here. Some of the results follow. A number with no mark means an inactive call. Rule as the data show it: active = normalized growth mostly below about 0.91 (no sharp cut-off); inconclusive = no clear call, values can overlap the other calls; inactive = mostly above about 0.92.
Experiment: chemical genetic growth profiling, strain panel (AID 1159580);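 also: tested at 20 µM; growth read once vehicle control cultures reached saturation at 30 °C; 1 = growth at the plate median or of vehicle wells; lower values mean less growth of the strain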
Conditions: S. cerevisiae deletion strains, growth OD

COC(=O)Nc1nc2ccc(C(=O)c3ccccc3)cc2[nH]1
normalized growth (locus YAL013W, strain DEP1, active compounds read low): 1.02 | normalized growth (locus YAL021C, strain ccr4, active compounds read low): 0.95 | normalized growth (locus YAL026C, strain drs2, active compounds read low): 0.963 | normalized growth (locus YAL030W, strain snc1, active compounds read low): 0.983 | normalized growth (locus YBL061C, strain skt5, active compounds read low): 0.903 (active) | normalized growth (locus YBR009C, strain hhf1, active compounds read low): 0.898 (active) | normalized growth (locus YBR021W, strain FUR4, active compounds read low): 0.97 | normalized growth (locus YBR023C, strain chs3, active compounds read low): 0.913 (active) | normalized growth (locus YBR171W, strain sec66, active compounds read low): 1.01 | normalized growth (locus YBR229C, strain ROT2, active compounds read low): 1.02 | normalized growth (locus YBR231C, strain swc5, active compounds read low): 0.261 (active) | normalized growth (locus YBR279W, strain paf1, active compounds read low): 0.958 | normalized growth (locus YCL011C, strain gbp2, active compounds read low): 0.962 | normalized growth (locus YCL016C, strain dcc1, active compounds read low): 0.902 (active) | normalized growth (locus YCL029C, strain bik1, active compounds read low): 0.781 (active) | normalized growth (locus YCL069W, strain vba3, active compounds read low): 0.98 | normalized growth (locus YCR088W, strain abp1, active compounds read low): 0.977 | normalized growth (locus YDL005C, strain med2, active compounds read low): 0.959 | normalized growth (locus YDL035C, strain GPR1, active compounds read low): 0.967 | normalized growth (locus YDL040C, strain nat1, active compounds read low): 0.992 | normalized growth (locus YDL074C, strain BRE1, active compounds read low): 0.924 | normalized growth (locus YDL101C, strain DUN1, active compounds read low): 1.03 | normalized growth (locus YDL134C, strain PPH21, active compounds read low): 1.01 | normalized growth (locus YDL185W, strain tfp1, active compounds read low): 1.04 | normalized growth (locus YDL192W, strain arf1, active compounds read low): 0.99 | normalized growth (locus YDR001C, strain nth1, active compounds read low): 0.976 | normalized growth (locus YDR069C, strain doa4, active compounds read low): 0.952 | normalized growth (locus YDR101C, strain arx1, active compounds read low): 0.998 | normalized growth (locus YDR137W, strain rgp1, active compounds read low): 0.84 (active) | normalized growth (locus YDR150W, strain NUM1, active compounds read low): 1.01 | normalized growth (locus YDR159W, strain sac3, active compounds read low): 0.861 (active) | normalized growth (locus YDR162C, strain NBP2, active compounds read low): 1.01 | normalized growth (locus YDR195W, strain ref2): 0.979 | normalized growth (locus YDR297W, strain sur2, active compounds read low): 0.963 | normalized growth (locus YDR318W, strain mcm21, active compounds read low): 0.954 | normalized growth (locus YDR334W, strain swr1, active compounds read low): 0.627 (active) | normalized growth (locus YDR335W, strain msn5, active compounds read low): 0.99 | normalized growth (locus YDR388W, active compounds read low): 0.982 | normalized growth (locus YDR392W, strain spt3, active compounds read low): 0.805 | normalized growth (locus YDR502C, strain sam2, active compounds read low): 0.958 | normalized growth (locus YEL003W, strain gim4, active compounds read low): 0.173 (active) | normalized growth (locus YEL037C, strain rad23, active compounds read low): 0.981 | normalized growth (locus YEL061C, strain CIN8 (second series), active compounds read low): 0.976 | normalized growth (locus YEL061C, strain CIN8, active compounds read low): 1 | normalized growth (locus YER015W, strain faa2, active compounds read low): 0.974 | normalized growth (locus YER016W, strain bim1, active compounds read low): 0.935 | normalized growth (locus YER110C, active compounds read low): 1.02 | normalized growth (locus YER111C, strain swi4, active compounds read low): 0.997 | normalized growth (locus YER155C, strain BEM2 (second series), active compounds read low): 0.896 | normalized growth (locus YER155C, strain BEM2, active compounds read low): 0.981 | normalized growth (locus YER167W, strain BCK2, active compounds read low): 0.94 | normalized growth (locus YFR010W, strain ubp6, active compounds read low): 0.98 | normalized growth (locus YGL078C, strain dbp3, active compounds read low): 0.974 | normalized growth (locus YGL086W, strain mad1, active compounds read low): 0.999 | normalized growth (locus YGL167C, strain pmr1, active compounds read low): 0.979 | normalized growth (locus YGL173C, strain kem1, active compounds read low): 0.981 | normalized growth (locus YGL227W, strain vid30, active compounds read low): 0.977 | normalized growth (locus YGL240W, strain doc1, active compounds read low): 0.812 (active) | normalized growth (locus YGL248W, strain PDE1, active compounds read low): 0.99 | normalized growth (locus YGL253W, strain hxk2, active compounds read low): 0.951 | normalized growth (locus YGR078C, strain PAC10, active compounds read low): 0.0909 (active) | normalized growth (locus YGR135W, strain pre9, active compounds read low): 0.948 | normalized growth (locus YGR229C, strain SMI1, active compounds read low): 0.775 (active) | normalized growth (locus YGR252W, strain gcn5, active compounds read low): 0.916 | normalized growth (locus YHR013C, strain ard1, active compounds read low): 1 | normalized growth (locus YHR027C, strain rpn1, active compounds read low): 0.931 | normalized growth (locus YHR030C, strain SLT2, active compounds read low): 1.01 and 0.956 | normalized growth (locus YHR079C, strain IRE1 (second series), active compounds read low): 0.999 | normalized growth (locus YHR079C, strain IRE1, active compounds read low): 0.937 | normalized growth (locus YHR094C, strain hxt1, active compounds read low): 1 | normalized growth (locus YHR129C, strain ARP1, active compounds read low): 0.969 | normalized growth (locus YHR142W, strain chs7, active compounds read low): 0.872 (active) | normalized growth (locus YHR200W, strain rpn10, active compounds read low): 0.917 (active) | normalized growth (locus YIL066C, strain RNR3, active compounds read low): 1.01 | normalized growth (locus YIL073C, strain SPO22, active compounds read low): 0.998 | normalized growth (locus YIL125W, strain kgd1, active compounds read low): 0.971 | normalized growth (locus YIR030C, strain dcg1, active compounds read low): 1 | normalized growth (locus YJL092W, strain hpr5, active compounds read low): 0.965 | normalized growth (locus YJL095W, strain BCK1 (second series), active compounds read low): 0.996 | normalized growth (locus YJL095W, strain BCK1, active compounds read low): 1.06 and 0.938 | normalized growth (locus YJL115W, strain asf1, active compounds read low): 0.977 | normalized growth (locus YJL129C, strain trk1, active compounds read low): 0.906 | normalized growth (locus YJL134W, strain LCB3, active compounds read low): 1 | normalized growth (locus YJL154C, strain vps35, active compounds read low): 0.981 | normalized growth (locus YJL164C, strain tpk1, active compounds read low): 0.957 | normalized growth (locus YJL166W, strain qcr8, active compounds read low): 0.868 (active) | normalized growth (locus YJL168C, strain set2, active compounds read low): 1 | normalized growth (locus YJL187C, strain SWE1 (second series), active compounds read low): 1.01 | normalized growth (locus YJL187C, strain SWE1, active compounds read low): 0.934 | normalized growth (locus YJR043C, strain POL32, active compounds read low): 0.867 | normalized growth (locus YJR066W, strain TOR1, active compounds read low): 0.819 (active)
